Among the data in PubChem BioAssay AID588727 (Southern Research Specialized Biocontainment Screening …, 2011) are inhibition and outcome values, retold here.

The nature of this assay: inhibitors of VEEV TC-83 cytopathic effect, confirmation, Vero cells (AID 588727). As to conditions: VEEV TC-83 cytopathic effect inhibition, at 20 µM.
Where [1] appears, read: stronger effect = higher value unless noted.
Where [2] appears, read: measured here: 10K pilot screen inhibition, stronger effect = higher value.

In all, about 350,000 compounds went through this assay and about 450 (0.13%) were called active. The rule behind the calls is not given here. These entries were drawn from the full list. Potency and affinity values are given separately.

As for `CNC(=O)/C(C#N)=C/c1cn(CC(=O)OC)c2ccccc12`, the inhibition (usually the share of the control response that was lost under treatment) under setting [1] is 0.69% (inactive).

As for `COc1ccc(OC)c2[nH]c(C(=O)N3CCC(C(=O)O)CC3)cc12`, under setting [1], the inhibition is 0.69% (inactive).

Regarding `COc1cc2cc(C(=O)O)[nH]c2c(OC)c1OC`, under setting [1], the inhibition is 0.1% (inactive).

Turning to `COC(=O)c1cc(S(=O)(=O)N2CCN(c3ccc([N+](=O)[O-])cc3)CC2)c[nH]1`, under setting [1], the inhibition is 3.14% (inactive).

As for `O=S(=O)(/C=C/c1ccccc1)Oc1ccccc1`, the inhibition entry under setting [1] is “inactive”.

Take `Cc1c(C)n(CCCN(C)C)c2ncnc(Nc3ccccc3)c12`: under setting [1], the inhibition was 1.72% (inactive).

Take `COc1ccccc1Nc1ncnc2c1c(C)c(C)n2CCO`: the inhibition under setting [1] is 0.65% (inactive).

Regarding `CCOc1ccc(NC(=O)CN(C)C(=O)CCC2CCCCC2)cc1OCC`, under setting [1], the inhibition is 2.6% (inactive).

Take `NNc1nc(-c2ccccc2Cl)c2cc(Br)ccc2n1`: under setting [1], the inhibition is 1.08% (inactive).

On to `O=C(CCC1CCCN(C(=O)CCN2CCCCC2=O)C1)NCc1ccccc1F` (stereo unspecified), for which, under setting [1], the inhibition is 0.405% [measured here: 10K pilot screen inhibition, stronger effect = higher value] and the result was inactive.

Take `C=CCN1C(=O)c2ccc(C(=O)NCCc3ccc(OC)c(OC)c3)cc2C1=O`: the inhibition under setting [1] was 0.34% (inactive).

For `CC1CCCCC1NC(=O)COCc1cc(-c2cccs2)on1` (stereo unspecified), the inhibition result under setting [1] is “inactive”.

Turning to `COc1ccc(-n2c(C)cc(C(=O)Cn3nnc4ccccc4c3=O)c2C)cc1`, the inhibition under setting [1] is 1.42% (inactive).

As for `Cc1cc(C(=O)Cn2nnc3ccccc3c2=O)c(C)n1-c1c(C)n(C)n(-c2ccccc2)c1=O`, under setting [1], the inhibition entry was “inactive”.

For `CC1Sc2ccc(S(=O)(=O)CCC(=O)N3CCCC3)cc2NC1=O` (stereo unspecified), under setting [1], the inhibition is 2.36% (inactive).

On to `O=C(CSc1nc(-c2ccccc2Cl)ns1)c1ccc(Cl)cc1`, for which the inhibition under setting [1] was 1.15% (inactive).

For `COC(=O)c1ccc(N/C(=N/S(=O)(=O)c2ccccc2)c2ccccc2)cc1`, the inhibition under setting [1] is 1.58% (inactive).

Consider `CCC(C)N=Cc1c(Nc2ccccc2)nc2c(C)cccn2c1=O` (stereo unspecified), for which, under setting [1], the inhibition entry was “inactive”.

Take `CCCC[C@H]1COCCS(=O)(=O)N1Cc1cccc([N+](=O)[O-])c1`: the inhibition result under setting [1] is “inactive”.

With `O=C(NCc1cccnc1)/C(=C/c1ccc(-c2cccc(Cl)c2)o1)S(=O)(=O)c1ccccc1`, the inhibition under setting [1] was 9.73% (inactive).

Take `O=C(NCc1cccnc1)/C(=C\c1ccc(-c2ccc(Cl)c(Cl)c2)o1)S(=O)(=O)c1ccccc1`: under setting [1], the inhibition is 0.29% (inactive).

With `O=C(NC1CCCc2ccccc21)c1ccc(Br)cc1` (stereo unspecified), under setting [1], the inhibition was 0.82% (inactive).

`O=C(CCNC(=O)c1ccccc1)NC1CCCc2ccccc21` (stereo unspecified): the inhibition entry under setting [1] is “inactive”.

`O=C(CCNC(=O)c1ccc([N+](=O)[O-])cc1)NC1CCCc2ccccc21` (stereo unspecified): the inhibition under setting [1] was 9.16% (inactive).

`O=C(Cc1ccc(Br)cc1)NC1CCCc2ccccc21` (stereo unspecified): the inhibition under setting [1] was 3.28% (inactive).

Take `CC(SCC(=O)Nc1ccccc1Br)c1nc2ccccc2c(=O)[nH]1` (stereo unspecified): the inhibition entry under setting [1] was “inactive”.

With `CCCOc1ccc(C(=O)Nc2cc(S(=O)(=O)N3CCOCC3)ccc2N2CCOCC2)cc1`, the inhibition under setting [1] is 6.81% (inactive).

In the case of `CC(=O)c1ccc(S(=O)(=O)N2CCN(C(=O)c3ccc(-n4nc(C)c(Cl)c4C)cc3)CC2)cc1`, the inhibition under setting [1] was 2.19% (inactive).

In the case of `O=[N+]([O-])c1cccc(/C=C/c2ccccn2)c1`, under setting [1], the inhibition is 0.25% (inactive).

Consider `O=[N+]([O-])c1cccc(/C=C/c2ccncc2)c1`, for which the inhibition entry under setting [1] was “inactive”.

In the case of `O=C(CCNS(=O)(=O)c1cccc(Cl)c1)OCC(=O)N1CCN(C(=O)c2ccco2)CC1`, the inhibition under setting [1] is 0.85% (inactive).

`O=C(CC1SC(N2CCOCC2)=NC1=O)Nc1ccccc1Cl` (stereo unspecified): under setting [1], the inhibition is 2.68% (inactive).

In the case of `C=CCN1C(c2ccc(Br)cc2)=CS/C1=C(\C#N)c1nnc(N2CCOCC2)n1-c1ccccc1`, the inhibition under setting [1] was 11.4% (inactive).

With `Cc1ccccc1CC1SC(N=C(N)N)=NC1=O` (stereo unspecified), the inhibition under setting [1] is 1.59% (inactive).

Regarding `Cc1ccccc1CC1SC(N)=NC1=O` (stereo unspecified), the inhibition under setting [1] is 1.28% (inactive).

`O=C1N/C(=N\c2ccccn2)SC1Cc1ccccc1Cl` (stereo unspecified): the inhibition under setting [1] is 4.16% (inactive).

Regarding `CC(=O)/C(C#N)=C1\NC(=O)C(Cc2cc(Cl)ccc2Cl)S1` (stereo unspecified), the inhibition under setting [1] was 3.03% (inactive).

`O=c1c2ccccc2nc(-c2ccco2)n1-c1nc2ccccc2s1`: under setting [1], the inhibition was 1.81% (inactive).

With `FC(F)Oc1ccc(NC(=S)N2CCc3ccccc32)cc1`, under setting [1], the inhibition was 0.39% (inactive).

With `Cc1ccccc1C(=O)N1CCC(C(=O)Nc2sccc2C(N)=O)CC1`, the inhibition under setting [1] was 2.51% (inactive).

For `CN(Cc1ccc(O)cc1)C1CCCCC1`, the inhibition under setting [1] is 1.27% (inactive).

Regarding `OCC1(CCOc2ccccc2)CCN(Cc2ccncc2)CC1`, the inhibition under setting [1] is 0.23% (inactive).

Take `OCC1(CCOc2ccccc2)CCN(Cc2cn[nH]c2-c2ccc(F)cc2)CC1`: the inhibition under setting [1] is 2.7% (inactive).

Turning to `C=CCOc1ccc(C=Nc2ccc(Cl)cc2)c(O)c1`, the inhibition under setting [1] was 0.47% (inactive).

Consider `Cc1c(C(=O)N(C)CCn2ccnc2C)oc2c(F)cccc12`, for which, under setting [1], the inhibition was 1.03% (inactive).

For the compound `CCN(CC)C(=O)c1sc(NC(=O)c2ccoc2C)c(C(=O)OC)c1C`, under setting [1], the inhibition was 1.79% (inactive).

`CN1CCN(CCCNC(=O)c2ccc(/C=C3\Oc4ccccc4N(Cc4ccccc4F)C3=O)cc2)CC1`: the inhibition under setting [1] is 13.6% (inactive).

For the compound `O=C(NCCN1CCOCC1)c1ccc(/C=C2\Sc3ccccc3N(Cc3ccccc3F)C2=O)cc1`, the inhibition under setting [1] was 10.8% (inactive).

As for `COc1ccccc1N1CCN(C(=S)Nc2ccccc2)CC1`, the inhibition under setting [1] was 1.3% (inactive).

Take `CC(C)Oc1ccc(Cl)cc1Nc1nc(NCCO)nc(N2CCCC2)n1`: the inhibition runs as follows: (stronger effect = higher value) 4.93% (inactive); under setting [2], 4.53%.

Take `Cc1ccc(NC(=O)CN2C(=O)NC3(CCCc4ccccc43)C2=O)c([N+](=O)[O-])c1` (stereo unspecified): the inhibition under setting [1] was 1.12% (inactive).

`Cc1ccccc1NS(=O)(=O)c1nnc(NC(=O)c2ccccc2F)s1`: the inhibition is, setting by setting: (stronger effect = higher value) 1.96% (inactive); under setting [2], 3.31%.

For `CC1(C)CC(=O)C=C(/C=C/c2ccccc2)C1`, under setting [1], the inhibition was 0.62% (inactive).

With `C(=C\c1ccncc1)/c1ccccc1`, the inhibition under setting [1] was 0.98% (inactive).

Consider `Cc1ccnc(SCc2cc(=O)c(OC(=O)c3cc([N+](=O)[O-])ccc3Cl)co2)n1`, for which the inhibition under setting [1] is 0.24% (inactive).

For `CCOC(=O)c1sc(=S)sc1SCc1cccc(C(F)(F)F)c1`, the inhibition entry under setting [1] is “inactive”.

With `O=S1(=O)C=C(SCc2ccc(F)cc2)Nc2ccccc21`, the inhibition result under setting [1] was “inactive”.

As for `CCCc1c(C(=O)NNc2cccc(Cl)c2)cnn1-c1ccccc1`, the inhibition under setting [1] is 2.24% (inactive).

Turning to `CCCc1c(C(=O)Nc2ccc(F)cc2F)cnn1-c1ccccc1`, the inhibition result under setting [1] was “inactive”.

As for `CCCc1c(C(=O)Nc2ccc(F)cc2)cnn1-c1ccccc1`, the inhibition under setting [1] is 7.43% (inactive).

For `CCCc1c(NC(=O)Nc2ccc(F)cc2)cnn1-c1ccc(Cl)cc1`, the inhibition under setting [1] was 3.23% (inactive).

Turning to `CC(Sc1nc2ncc(Cl)cc2[nH]1)C(=O)c1c(N)n(C)c(=O)n(C)c1=O` (stereo unspecified), under setting [1], the inhibition is 10.7% (inactive).

As for `Cn1ncc2c(=O)[nH]cnc21`, the inhibition under setting [1] was 0.51% (inactive).

On to `CC(=O)Nc1ccc(S(=O)(=O)N(C)CC(=O)OCC(=O)N(CC(C)C)C2CCS(=O)(=O)C2)cc1` (stereo unspecified), for which, under setting [1], the inhibition is 6.9% (inactive).

With `COc1ccc(NC(=O)CN(C)C(=O)c2cn(-c3ccccc3)nc2-c2cccnc2)cc1`, the inhibition under setting [1] was 6.98% (inactive).

In the case of `CSCCC(NS(=O)(=O)c1ccc(Cl)cc1)C(=O)OCC(=O)NC12CC3CC(CC(C3)C1)C2` (stereo unspecified), under setting [1], the inhibition is 2.38% (inactive).

Consider `O=C1Nc2ccccc2C1(O)c1ccccc1O` (stereo unspecified), for which the inhibition under setting [1] is 0.23% (inactive).

On to `COc1cc2c(O)c3c(c(-c4ccc5c(c4)OCO5)c2cc1OC)C(=O)OC3`, for which, under setting [1], the inhibition is 8.81% (inactive).

As for `COc1c(NC(C)=O)c2c(c([N+](=O)[O-])c1OC)C(=O)OC2`, the inhibition under setting [1] was 0.9% (inactive).

Turning to `O=S(=O)(NCc1ccccc1Cl)c1ccc(-n2cnnn2)cc1`, under setting [1], the inhibition was 1.99% (inactive).

As to `CCCCC(=O)NC(=S)NNC(=O)c1ccc(OC)cc1`, the inhibition under setting [1] was 11% (inactive).

For `CCC(=O)NC(=S)NNC(=O)c1ccc(OC)cc1`, the inhibition under setting [1] was 3.83% (inactive).

As to `CCCOc1ccc(C(=O)NNC(=S)NC(=O)c2ccccc2)cc1`, the inhibition under setting [1] was 7.4% (inactive).

Turning to `C=CCNC(=S)NNC(=O)c1ccc(OCCC)cc1`, the inhibition under setting [1] is 1.27% (inactive).

Turning to `CCCn1c(N)c(C(=O)CSc2nnc(N)s2)c(=O)[nH]c1=O`, under setting [1], the inhibition is 8.01% (inactive).

In the case of `CCC1(CC)NC(=O)N(CC(=O)Nc2ccc(C)cc2C)C1=O`, the inhibition under setting [1] was 1.89% (inactive).

With `Cc1cn([C@H]2C[C@H](O)[C@@H](CNC(=O)[C@@H]3CCCN3Cc3ccccc3)O2)c(=O)[nH]c1=O`, under setting [1], the inhibition is 1.26% (inactive).

Take `COCC(=O)N1CCCC(C(=O)c2ccc(-c3ccccc3)c(F)c2)C1` (stereo unspecified): the inhibition under setting [1] is 3.71% (inactive).

`COc1cc(/C=C/C(=O)c2ccc(NS(=O)(=O)c3ccc(C)cc3)cc2)ccc1OC(F)F`: the inhibition under setting [1] was 42.9% (inactive).

As to `COc1cc(OC)c(OC)cc1/C=C/C(=O)c1ccc(NS(=O)(=O)c2ccc(C)cc2)cc1`, under setting [1], the inhibition is 6.43% (inactive).

On to `COCCNC(=O)CCCn1c(=O)c2cc(OC)c(OC)cc2n(CC(=O)Nc2ccccc2OC)c1=O`, for which the inhibition under setting [1] is 1.37% (inactive).

On to `O=C(CCc1ccccc1)N1CCN(c2ccc(Cl)cc2)CC1`, for which, under setting [1], the inhibition is 0.61% (inactive).

Consider `CCCCN(CC)CCNC(=O)c1ccc2c(Cl)c3c(nc2c1)CCC3`, for which the inhibition result under setting [1] was “inactive”.

Consider `CCCN(CCC)CCCNC(=O)c1ccc2c(Cl)c3c(nc2c1)CCC3`, for which the inhibition result under setting [1] was “inactive”.

Take `COc1cc2cc(C(=O)N/N=C/c3ccc(F)cc3)[nH]c2cc1OC`: the inhibition under setting [1] was 2.5% (inactive).

With `CCN1CCN(c2cc(C)c3cc(NC(=S)N4CCN(c5ccc(F)cc5)CC4)ccc3n2)CC1`, the inhibition under setting [1] was 0.9% (inactive).

For the compound `Cc1nn(Cc2cccc(C(=O)O)c2)c(C)c1[N+](=O)[O-]`, under setting [1], the inhibition is 1.46% (inactive).

As for `Nc1ccccc1SCC1CSc2nc3ccccc3c(=O)n21` (stereo unspecified), under setting [1], the inhibition was 1.18% (inactive).

Take `O=C(Nc1ccccc1SCC1CSc2nc3ccccc3c(=O)n21)c1ccccc1Cl` (stereo unspecified): the inhibition under setting [1] is 13.7% (inactive).

Turning to `O=c1c2ccccc2nc2n1C(CSc1ccccc1)CS2` (stereo unspecified), under setting [1], the inhibition is 1% (inactive).

Consider `O=C(Nc1ccccc1SCC1CSc2nc3ccccc3c(=O)n21)c1ccccc1` (stereo unspecified), for which, under setting [1], the inhibition is 7.04% (inactive).

Take `CC(NC(=O)Cn1c(=O)[nH]c2ccsc2c1=O)C12CC3CC(CC(C3)C1)C2` (stereo unspecified): the inhibition under setting [1] is 4.05% (inactive).

Turning to `O=C(N/N=C/c1ccc(F)cc1)c1cc(-c2ccc3c(c2)OCO3)n[nH]1`, the inhibition under setting [1] was 3.22% (inactive).
